Screening results: PubChem BioAssay, National Center for Advancing Translational Sciences (NCATS)
NPSR antag: qHTS Assay for Antagonists of the Neuropeptide S Receptor: cAMP Signal Transduction; Q6W5P4; CHO-NPSR cells, cAMP TR-FRET, antagonist mode; Potency, µM (titrated, usually from 38.3 µM), most hits filed as inhibitors; hit rate 1% among 220,000; AID 1461, 2008; note: nearly all actives have a fitted effect of over 50% in size
Target sequence (Q6W5P4 whole entry, looked up): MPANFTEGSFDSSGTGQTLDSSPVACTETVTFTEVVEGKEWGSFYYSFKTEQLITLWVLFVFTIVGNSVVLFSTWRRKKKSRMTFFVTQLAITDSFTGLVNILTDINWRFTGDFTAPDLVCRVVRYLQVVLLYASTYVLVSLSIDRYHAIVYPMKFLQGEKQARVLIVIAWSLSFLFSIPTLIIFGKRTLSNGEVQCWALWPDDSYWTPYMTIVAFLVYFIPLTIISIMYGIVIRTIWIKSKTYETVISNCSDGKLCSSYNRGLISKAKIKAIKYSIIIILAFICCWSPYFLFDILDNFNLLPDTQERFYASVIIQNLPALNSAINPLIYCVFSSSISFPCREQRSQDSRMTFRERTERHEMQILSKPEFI
RXFP1 antag: qHTS Assay for Antagonists of the Relaxin Receptor RXFP1; Relaxin receptor 1 (Homo sapiens), Q9HBX9; HEK293-RXFP1, relaxin-stimulated cAMP HTRF, 30 min; hits give low values; activity change, negative = inhibition, % at 57.5 µM; hit rate 0.59% among 350,000;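 active = activity change of -60% or lower, but not beyond a set lower limit; inconclusive = change between -60% and -40%, or beyond the set limit; inactive = change above -40%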
BRCA1 expr up: qHTS Assay to Identify Small Molecule Activators of BRCA1 Expression | MCF7-BRCA1-FFLuc reporter, luminescence, 48 h; response scale: scaled: vehicle 0%, 10 µM genistein 100% | AID 624202, 2012 | Potency, µM (highest dose often 46.1 µM), hits mostly activators | hit rate 1.1% among 380,000; note: nearly all actives have a fitted effect of over 80% in size
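Reporter cells (MCF7, BRCA1 promoter-firefly luciferase) received library compounds across a concentration series for 48 h. End-point luminescence was measured and concentration-effect curves derived after normalization.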
IL-2 act: qHTS of IL-2 Activators | IL-2 activation reporter assay, cell-based qHTS; stimulated with anti-CD3/CD4/CD28 beads; in transgenic mouse T cells | activation, % (series mostly up to about 46 µM) | hit rate 0.065% among 360,000 | AID 652025, 2013; in the data active = activation above about 50%; inconclusive = mostly about 30% to 49%
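Using fluorescent plate cytometry, EGFP and DsRed are detected in transgenic mouse T cells stimulated 18 h at 37 degrees C with antibody-coated beads after 60 min compound pretreatment.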
Giardia kill: Small Molecules that selectively kill Giardia lamblia: qHTS. Giardia lamblia trophozoite viability. activity change, % at 7.66 µM, hits read low. hit rate 0.15% among 340,000; in the data active = activity change below about -80%; inconclusive = between about -30% and that limit;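 note: parasites exposed to compound for two days anaerobically before the ATP read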
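Luminescent ATP signal served as the viability read-out, measured 15-30 min after adding ATP detection reagent to trophozoites that had been incubated with compounds for 48 hrs at 37 deg C anaerobically at 100 cells/well.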
RXFP1 ag: qHTS Assay for Agonists of the Relaxin Receptor RXFP1 | HEK293T-RXFP1 cAMP TR-FRET, 30 min; response scale: percent of porcine relaxin response, buffer zero | Potency, µM (highest dose often 57.5 µM), hits mostly activators | hit rate 0.3% among 370,000 | AID 2676, 2010; note: nearly all actives have a fitted effect of over 60% in size
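HEK293 cells stably expressing RXFP1, treated 30 min at 37C with compounds plus PDE4 inhibitor Ro 20174; cAMP measured by HTRF TR-FRET. Normalized to buffer and 29 nM porcine relaxin; EC50 by Hill fit.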
Numbers stand for hits; i = inactive; ? = inconclusive; nt = no result given; ! = a repeat was not active. Most compounds without a hit are left out; they make up all but 1.9% or so of the library. Unless noted, calls come from the whole dose curve; as a rule, active = well fitted curve in the direction sought with a large enough effect; inconclusive = small, poorly fitted or top-dose-only effect, or another doubt; inactive = no such curve, though single readings can be large; an effect the other way counts as inactive or inconclusive.

SMILES	NPSR antag	RXFP1 antag	BRCA1 expr up	IL-2 act	Giardia kill	RXFP1 ag
COc1cccc(-c2cnc3cccnn23)c1	nt	nt	12.6µM	i	nt	nt
O=[N+]([O-])c1cc(/C=N/O)ccc1Sc1ccccc1	?	-60.1	i	i	i	i
CC1CCc2c(nc3sc4c(c3c2N)CCCC4)C1 (configuration not stated)	i	i	2.8µM	i	i	i
COc1ccc(CCNc2ncccc2C#N)cc1OC	nt	i	4µM	i	i	i
O=C(COC(=O)CNS(=O)(=O)c1cc(C(F)(F)F)ccc1Cl)NC1CC1	nt	i	i	i	?	nt
CCOC(=O)Cn1c(=O)oc2cc(S(=O)(=O)N3CCN(c4ccccc4OC)CC3)ccc21	nt	-65	nt	nt	nt	i
Clc1ccc(-c2nnc(-c3ccc4ccccc4c3)o2)cc1	nt	i	2µM	i	i	nt
CCOC(=O)c1c(/C=N/Nc2ccccc2)c2sc(C)cc2n1C	nt	nt	nt	nt	nt	i
O=[N+]([O-])c1ccc(O)c(C=Nc2ccc3c(c2)OCCO3)c1	i	i	11µM	i	i	i
CC(=O)/C=C1/C(=O)Nc2ccccc21	i	-73	i	i	i	i
O=C(Nc1nnc(SCc2ccc(F)cc2)s1)C1Cc2ccccc2CN1C(=O)c1ccco1 (configuration not stated)	i	-64.1	i	i	i	i
O=C1CC(c2ccc(Cl)cc2)CC(=O)N1	nt	i	nt	nt	nt	nt
CCCN1C=CC(=C2C(=O)c3ccccc3C2=O)C=C1	i	i	i	i	-97	i
CCOC(=O)c1ccc2[nH]c3c(c2c1)CCCCC3=O	i	i	3.98µM	i	i	i
CCCCOC(=O)CNc1n[nH]c(=S)[nH]c1=O	10µM	-63	i	i	i	?
CCCCOc1ccc(-c2c(C(=O)Nc3ccccc3)c(C)[nH]c(=S)c2C#N)cc1	10µM	i	i	i	i	22µM
COc1ccc(-c2nn(C)c3sc(C(=O)Nc4cc(OC)c(OC)c(OC)c4)cc23)cc1OC	nt	i	nt	nt	nt	i
O=c1c2ccccc2cnn1Cc1n[nH]c(=S)n1-c1ccc(F)c(Cl)c1	i	i	i	i	i	15.8µM
CCCOc1ccc(CC2CCC(=O)NC2=O)cc1 (configuration not stated)	i	i	i	i	i	i
N#Cc1cc(C#N)c(N2CCN(c3cccc(Cl)n3)CC2)nc1N	i	i	8.9µM	i	i	i
CCCOc1ccc(Cn2c(=O)sc3ccccc32)cc1	nt	i	nt	nt	nt	i
Cc1ccc(CNC(=O)CSc2ccsc2[N+](=O)[O-])cc1	i	i	?	i	-88	i
COc1ccc(CNC(=O)CSc2ccsc2[N+](=O)[O-])cc1	i	i	10µM	i	?	i
CCN(CC)C(=S)NC(=O)c1ccc(OC)c(Br)c1	i	i	i	i	i	i
COc1ccccc1CCC(=O)NC1CCCN(c2ccc(C(F)(F)F)cn2)C1 (configuration not stated)	nt	-99.0	i	i	i	i
SMILES	NPSR antag	RXFP1 antag	BRCA1 expr up	IL-2 act	Giardia kill	RXFP1 ag
Nc1nc(NCc2ccc(Cl)cc2)c2[nH]cnc2n1	nt	nt	i	nt	i	nt
N#Cc1nc(/C=C/c2ccc(F)cc2)oc1N1CCCCCC1	nt	nt	i	nt	nt	i
CCCc1cc(C(=O)N/N=C/c2cccn2C)cs1	nt	i	7.9µM	i	i	i
COc1ccccc1-c1noc(-c2ccc(N3CCOCC3)c([N+](=O)[O-])c2)n1	nt	nt	i	nt	nt	i
C(=Nc1ccc(/C=C/c2ccnc3ccccc23)cc1)c1ccc2c(c1)OCO2	nt	nt	i	nt	nt	nt
O=C(Cc1ccc(Br)cc1)Nc1ncc([N+](=O)[O-])s1	i	i	i	i	-93	i
C[C@H](CN1CCCC1)C(=O)c1ccc(C(F)(F)F)cc1	nt	i	nt	nt	nt	nt
